A3A deaminase: human APOBEC3A DNA deaminase inhibition | inhibition, % at 20 µM | recombinant A3A, FAM/TAMRA ssDNA deamination fluorescence | 0.41% of 330,000 active | P31941;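 active means at least 40% inhibition at 20 µM here, with at most 30% in a related deaminase screen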;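 further: plate controls were A3A with DMSO for no effect and wells lacking A3A enzyme for full effect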
HDAC3 inhib: blocks human histone deacetylase 3; recombinant HDAC3, fluorogenic peptide/trypsin coupled, fluorescence; inhibition, % at 8.3 µM; 0.15% of 320,000 active; in the data active means inhibition above about 26%, passing the limit was not always enough
A3G deaminase: blocks human APOBEC3G single-stranded DNA deamination. Q9HC16. 0.28% of 330,000 active. inhibition, % at 20 µM. recombinant A3G, ssDNA deamination FAM/TAMRA fluorescence;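 active means inhibition of at least 40% at 20 µM, with no more than 30% in the related APOBEC3A deaminase screen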;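 further: plate controls were DMSO wells with A3G for no effect and wells lacking A3G enzyme for full effect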
Target sequence (Q9HC16 whole entry, looked up): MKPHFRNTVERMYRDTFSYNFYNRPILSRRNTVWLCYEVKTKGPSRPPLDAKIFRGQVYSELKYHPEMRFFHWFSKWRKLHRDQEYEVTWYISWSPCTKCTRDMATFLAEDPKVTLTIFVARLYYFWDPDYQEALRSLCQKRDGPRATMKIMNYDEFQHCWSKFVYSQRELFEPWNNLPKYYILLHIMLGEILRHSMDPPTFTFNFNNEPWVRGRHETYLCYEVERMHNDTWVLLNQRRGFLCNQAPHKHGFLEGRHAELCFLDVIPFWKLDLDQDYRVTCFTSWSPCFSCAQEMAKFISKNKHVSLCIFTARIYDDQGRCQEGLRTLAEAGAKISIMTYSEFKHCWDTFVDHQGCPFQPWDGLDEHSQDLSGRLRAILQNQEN
LANA-H2B inh: blocks KSHV LANA binding to histone H2A/H2B | Q9QR71 | cell-free LANA-H2A/H2B peptide, fluorescence polarization | 0.6% of 320,000 active | inhibition, % (test concentration not listed); in the data active means inhibition mostly above about 10%, no sharp cut-off; inactive means mostly below about 6.7%
* marks the source's active call; other numbers are inactive results; . = no result shown; + = active, no number; ! = not confirmed by another sample. Rows were chosen to be rich in hits. Some 1.4% of all compounds tested hit in one or more screens of this group.

SMILES	A3A deaminase	HDAC3 inhib	A3G deaminase	LANA-H2B inh
O=C(CSc1nnc(CNC(=O)c2cccs2)o1)c1ccccc1	2	14	-4	7
COc1ccc(C2(c3ccc(OC)cc3)NC(=O)N(CC(=O)NC3(C#N)CCCC3)C2=O)cc1	-5	1	-6	2
Cn1nc(CC(=O)Nc2cccnc2N2CCOCC2)c2ccccc2c1=O	0	1	-1	38*
COc1ccc(/C=C2\CCc3c2nc2ccccc2c3C(=O)O)cc1OC	11	1	1	2
Cc1cccc(N2C(=O)CN(Cc3cccs3)C2=S)c1	2	1	-1	+
CCOC(=O)c1c(NC(=O)CCS(=O)(=O)c2ccccc2)sc2c1CCN(C)C2	-2	3	-9	53*
Fc1ccc2cc(-c3ccsc3)ncc2c1	-1	-6	-5	-10
C[C@@]12C(=O)Nc3cc(F)ccc3C(=O)N1[C@H]1c3ccccc3OC[C@@H]1[C@@H]2c1ccccc1	-4	-9	-8	2
CS(=O)(=O)N(CC(=O)Nc1ccccc1C(=O)NCc1ccccc1)c1ccc2c(c1)OCCO2	3	-2	-2	86*
CN(Cc1ccccc1)C(=O)c1[nH]cnc1C(=O)N[C@@H](Cc1ccccc1)C(=O)OCc1ccccc1	0	33*	-8	-1
Cc1ccc(C2(c3ccccc3)NC(=O)N(CC(=O)N(C)C3CCS(=O)(=O)C3)C2=O)cc1C (stereo not given)	5	0	2	16*
Cc1cccn2c(=O)c3cc(C#N)c(=NC(=O)c4cccs4)n(CCCOC(C)C)c3nc12	-3	-59	0	12
CC(/C=C/C=C/c1ccccc1)=N/NC(=O)CNc1ccccc1C	0	2	-5	-3
O=C(O)c1nn(CCOc2ccc(Br)cc2)c(=O)c2ccccc12	-2	5	1	13*
CSc1nc2c(c(=O)[nH]c(=O)n2C)n1Cc1ccccc1Cl	-4	3	-7	1
CN1CCN(C2=Nc3ccccc3Oc3ccc(Cl)cc32)CC1	-3	2	-5	14*
CC(C)C(NC(=O)c1c(F)cccc1F)C(=O)N1CCN(S(=O)(=O)c2ccc(F)cc2)CC1 (stereo not given)	-2	-2	-9	3
C=CC[C@@H](CC(=O)N(CCO)Cc1ccccc1)C(=O)NC[C@H](OC(=O)[C@@H](CC=C)Cc1ccc(F)cc1)c1ccccc1	1	0	-5	7
NS(=O)(=O)c1cc2c(cc1Cl)NC=NS2(=O)=O	0	0	-7	13*
N#Cc1cc(Oc2ccccc2)c(-n2nnc3ccccc32)cc1C#N	-5	2	-4	26*
CC(C(=O)NCc1cccs1)N1CCN(S(=O)(=O)c2ccc3c(c2)OCCCO3)CC1 (stereo not given)	-6	.	-14	.
COCCn1c(N)c(N(Cc2ccccc2)C(=O)c2ccc3ccccc3c2)c(=O)[nH]c1=O	21	-5	-1	-1
CCCCn1c(N)c(N(CC)C(=O)C2=COCCO2)c(=O)[nH]c1=O	3	-2	-9	2
CCN1CCN(C(=O)CN(CC)S(=O)(=O)c2ccc(F)cc2)CC1	-6	9	-6	3
CC(=O)Oc1cccc2c1C(=O)c1c(OC(C)=O)cc(C(=O)O)cc1C2=O	4	-4	37	2
SMILES	A3A deaminase	HDAC3 inhib	A3G deaminase	LANA-H2B inh
COc1ccccc1N(C)S(=O)(=O)c1ccc(C(=O)NCC2CCCCC2)cc1	-3	7	-9	-4
CCOC(=O)c1ccc(NC(=O)CN2C(=O)NC3(CCCCCC3)C2=O)cc1	0	-8	-5	6
COc1cccc(CN2CC(C(=O)N(C)Cc3ccc(C)cc3)CCC2=O)c1 (stereo not given)	-3	8	-7	14*
O=C(CSc1nnc(-c2cccnc2)n1-c1ccccc1)Nc1ccccc1	4	2	2	15*
NC(=O)COc1ccc(Nc2nnc(-c3ccc(O)cc3)c3ccccc23)cc1	2	-4	1	19*
O=C(Nc1nnc(SCc2ccc(F)cc2)s1)C1CC(=O)N(c2ccc3c(c2)OCCO3)C1 (stereo not given)	-1	9	0	1
CC[C@@]1(C(=O)OC)N[C@H](CN(C)S(=O)(=O)c2ccc(OC)cc2)[C@@H]2C(=O)N(C)C(=O)[C@@H]21	-4	2	-7	-3
O=C(Nc1ccccc1C(=O)NCCCN1CCOCC1)c1ccccc1	-3	1	-7	7
N/C(=N\OC(=O)C1CCCCC1)c1cccc([N+](=O)[O-])c1	1	2	4	15*
CCOC(=O)CCSc1nc(C)c2cc(OC)ccc2n1	4	-5	8	-9
CCCCCCCCCCCCCCCC[N+](C)(C)CCN(Cc1ccc(OC)cc1)c1ncccn1	6	63*	-3	-12
NC(=O)Cn1c(O)c(N=NC(=O)CNC(=O)/C=C/c2ccccc2)c2ccccc21	-3	-2	-7	23*
